Measured values published in the supplement of paper PMC6089552.
In all, about 3,200 compounds went through this assay and about 300 (9.4%) showed activity. The sample holds actives, similar compounds and a random draw of the others, so the mix is not that of the screen. Unmarked numbers belong to inactive results.

Tested on: A673/TR/shEF
Experiment: cell viability (LOESS-normalised, relative to median of negative controls) (log2 ratio); higher = more viable cells (less compound effect), active = hit call of the paper (over 3 MAD below the median)
Conditions: treatment time: 72 h
Method in brief: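 A673/TR/shEF Ewing sarcoma cells were plated at 1,500 per well in 384-well plates and cultured with or without doxycycline, added 24 h before compounds, to induce EWS-FLI1 shRNA knockdown. Library compounds at two or more concentrations, alongside DMSO controls, were applied for three days. Cell viability was measured by CellTiter-Glo luminescence on an Envision reader. Readings were LOESS-corrected per plate, divided by the median of negative controls and log2-transformed, and hits were wells lying at least three median absolute deviations from the median of all screened wells.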

[1] = 0.25 µM, library screen: screen2, EWS-FLI1 expression: high (no doxycycline)
[2] = 0.25 µM, library screen: screen2, EWS-FLI1 expression: low (doxycycline-induced shRNA knockdown)
[3] = 2.5 µM, library screen: screen2, EWS-FLI1 expression: high (no doxycycline)
[4] = 2.5 µM, library screen: screen2, EWS-FLI1 expression: low (doxycycline-induced shRNA knockdown)
[5] = 0.25 µM, library screen: screen1, EWS-FLI1 expression: high (no doxycycline)
[6] = 0.25 µM, library screen: screen1, EWS-FLI1 expression: low (doxycycline-induced shRNA knockdown)
[7] = 2.5 µM, library screen: screen1, EWS-FLI1 expression: high (no doxycycline)
[8] = 2.5 µM, library screen: screen1, EWS-FLI1 expression: low (doxycycline-induced shRNA knockdown)

CC(=O)O[C@H]1C[C@@H]2CC[C@@H]3[C@H](CC[C@@]4(C)[C@H]3C[C@H]([N+]3(C)CCCCC3)[C@@H]4OC(C)=O)[C@@]2(C)C[C@@H]1[N+]1(C)CCCCC1
cell viability (log2) (0.103 µM, library screen: screen3, EWS-FLI1 expression: high (no doxycycline)): 0.0285
cell viability (log2) (0.103 µM, library screen: screen3, EWS-FLI1 expression: low (doxycycline-induced shRNA knockdown)): 0.0357
cell viability (log2) [1]: 0.133
cell viability (log2) [2]: 0.105
cell viability (log2) (0.308 µM, library screen: screen3, EWS-FLI1 expression: high (no doxycycline)): 0.115
cell viability (log2) (0.308 µM, library screen: screen3, EWS-FLI1 expression: low (doxycycline-induced shRNA knockdown)): 0.051
cell viability (log2) (0.926 µM, library screen: screen3, EWS-FLI1 expression: high (no doxycycline)): 0.183
cell viability (log2) (0.926 µM, library screen: screen3, EWS-FLI1 expression: low (doxycycline-induced shRNA knockdown)): 0.0779
cell viability (log2) [3]: 0.145
cell viability (log2) [4]: 0.0752
cell viability (log2) (2.8 µM, library screen: screen3, EWS-FLI1 expression: high (no doxycycline)): 0.112
cell viability (log2) (2.8 µM, library screen: screen3, EWS-FLI1 expression: low (doxycycline-induced shRNA knockdown)): 0.0286
cell viability (log2) (8.3 µM, library screen: screen3, EWS-FLI1 expression: high (no doxycycline)): 0.106
cell viability (log2) (8.3 µM, library screen: screen3, EWS-FLI1 expression: low (doxycycline-induced shRNA knockdown)): 0.0203
cell viability (log2) (25 µM, library screen: screen3, EWS-FLI1 expression: high (no doxycycline)): 0.16
cell viability (log2) (25 µM, library screen: screen3, EWS-FLI1 expression: low (doxycycline-induced shRNA knockdown)): 0.0865

NS(=O)(=O)c1ccc2c(c1)CNCC2
cell viability (log2) [1]: 0.162
cell viability (log2) [2]: 0.085
cell viability (log2) [3]: 0.143
cell viability (log2) [4]: 0.0805

CC[S+]([O-])CCSP(=O)(OC)OC (configuration not stated)
cell viability (log2) [5]: 0.119
cell viability (log2) [6]: 0.0126
cell viability (log2) [7]: 0.119
cell viability (log2) [8]: 0.0247

NC(=O)c1cc([N+](=O)[O-])cc([N+](=O)[O-])c1
cell viability (log2) (0.025 µM, library screen: screen2, EWS-FLI1 expression: high (no doxycycline)): 0.148
cell viability (log2) (0.025 µM, library screen: screen2, EWS-FLI1 expression: low (doxycycline-induced shRNA knockdown)): 0.069
cell viability (log2) [5]: 0.071
cell viability (log2) [6]: 0.00829
cell viability (log2) [1]: 0.134
cell viability (log2) [2]: 0.0542
cell viability (log2) [7]: 0.16
cell viability (log2) [8]: 0.158
cell viability (log2) [3]: 0.195
cell viability (log2) [4]: 0.121
cell viability (log2) (25 µM, library screen: screen2, EWS-FLI1 expression: high (no doxycycline)): 0.244
cell viability (log2) (25 µM, library screen: screen2, EWS-FLI1 expression: low (doxycycline-induced shRNA knockdown)): 0.114

C=C[C@H]1CN2CC[C@H]1C[C@@H]2[C@@H](OC(=O)OCC)c1ccnc2ccc(OC)cc12
cell viability (log2) [5]: 0.12
cell viability (log2) [6]: 0.082
cell viability (log2) [7]: 0.173
cell viability (log2) [8]: 0.169

Brc1ccc(CN2CCNCC2)cc1
cell viability (log2) [5]: 0.0414
cell viability (log2) [6]: 0.121
cell viability (log2) [7]: 0.0626
cell viability (log2) [8]: 0.0805

C[C@@H](N)[C@@H](O)c1ccccc1
cell viability (log2) [5]: 0.199
cell viability (log2) [6]: 0.05
cell viability (log2) [7]: 0.0838
cell viability (log2) [8]: 0.0342

O=C(O)COc1ccc(Cl)cc1Cl
cell viability (log2) [5]: 0.0733
cell viability (log2) [6]: 0.0542
cell viability (log2) [7]: 0.0257
cell viability (log2) [8]: 0.121

Oc1ccc2c3c1O[C@H]1c4oc5ccccc5c4C[C@@]4(O)C(C2)N(CC2CC2)CCC314 (some centres not stated)
cell viability (log2) [1]: 0.123
cell viability (log2) [2]: 0.122
cell viability (log2) [3]: 0.0412
cell viability (log2) [4]: 0.065

CC(C)(C)c1o[nH]c(=O)c1CC(N)C(=O)O (configuration not stated)
cell viability (log2) [1]: 0.0947
cell viability (log2) [2]: 0.0371
cell viability (log2) [3]: 0.104
cell viability (log2) [4]: 0.0294

CC[C@@H](C)C(=O)O[C@H]1[C@H](O)[C@H]2[C@@H](CN3C[C@@H](C)CC[C@H]3[C@@]2(C)O)[C@@H]2C[C@]34O[C@]5(O)[C@@H](OC(=O)[C@@](C)(O)[C@@H](C)O)CC[C@@]3(C)[C@@H]5[C@@H](OC(C)=O)[C@@H](OC(C)=O)[C@H]4[C@@]21O
cell viability (log2) [5]: 0.0432
cell viability (log2) [6]: 0.0125
cell viability (log2) [7]: 0.068
cell viability (log2) [8]: 0.0811

CN1C2CC3CC1[C@H](O)C2O3 (some centres not stated)
cell viability (log2) [5]: 0.0139
cell viability (log2) [6]: -0.0209
cell viability (log2) [7]: 0.0278
cell viability (log2) [8]: 0.0758

NC(CF)(Cc1cnc[nH]1)C(=O)O (configuration not stated)
cell viability (log2) [1]: 0.186
cell viability (log2) [2]: 0.069
cell viability (log2) [3]: 0.162
cell viability (log2) [4]: 0.1

CC(=O)O[C@@H]1C[C@H]2C(C)(C)C(=O)C=C[C@]2(C)[C@H]2CC[C@]3(C)C(=CC(=O)O[C@H]3c3ccoc3)[C@@]21C
cell viability (log2) [5]: 0.03
cell viability (log2) [6]: 0.143
cell viability (log2) [7]: 0.0618
cell viability (log2) [8]: 0.0922

C=C(C)C(=O)/C(=C\C(=O)O)OC
cell viability (log2) [5]: 0.0761
cell viability (log2) [6]: 0.0593
cell viability (log2) [7]: 0.138
cell viability (log2) [8]: 0.0173

COP(=O)(OC)OC(Br)C(Cl)(Cl)Br (configuration not stated)
cell viability (log2) [5]: 0.05
cell viability (log2) [6]: -0.000859
cell viability (log2) [7]: 0.0787
cell viability (log2) [8]: 0.115

COc1cc(OC)c(OC)cc1C=O
cell viability (log2) [5]: 0.0675
cell viability (log2) [6]: 0.0986
cell viability (log2) [7]: 0.037
cell viability (log2) [8]: 0.0609

CN[C@@H](C)[C@H](O)c1ccccc1
cell viability (log2) [5]: 0.0728
cell viability (log2) [6]: 0.0797
cell viability (log2) [1]: 0.178
cell viability (log2) [2]: 0.073
cell viability (log2) [7]: 0.233
cell viability (log2) [8]: 0.0725
cell viability (log2) [3]: 0.0371
cell viability (log2) [4]: 0.00703

O=C(O)c1cc[c]([Hg][Cl])cc1
cell viability (log2) [1]: 0.203
cell viability (log2) [2]: 0.0774
cell viability (log2) [3]: -0.0791 (active)
cell viability (log2) [4]: 0.0559

COc1ccc(C(=O)O)cc1OC
cell viability (log2) [5]: 0.0171
cell viability (log2) [6]: 0.0588
cell viability (log2) [7]: 0.137
cell viability (log2) [8]: -0.0498

NNCc1cccc(O)c1
cell viability (log2) [5]: 0.103
cell viability (log2) [6]: 0.0544
cell viability (log2) [1]: 0.129
cell viability (log2) [2]: 0.00623
cell viability (log2) [7]: 0.142
cell viability (log2) [8]: 0.142
cell viability (log2) [3]: 0.151
cell viability (log2) [4]: 0.0221
